Screens from PubChem BioAssay.
ELG1 genotoxic: induces genotoxicity in HEK293T cells with luciferase-tagged ELG1 | Potency, µM (top dose mostly 46 µM), for the others: top-dose activity change, positive = activation, actives largely listed as activators | HEK293T ELG1-luciferase reporter, luminescence, 16 h | 330,000 tested, 1.3% active; also: % of control where 0% means no effect; nearly all actives have a fitted effect of over 60% in size
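Genotoxic stress is detected as increased luminescence from luciferase-tagged ELG1 in HEK293T cells, measured with ONE-Glo after a 16 hr treatment at 37 °C.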
SMN2 splice enh: enhancers of SMN2 splice variant expression; HEK293 SMN2-luciferase splicing reporter, luminescence, 30-36 h; Potency, µM (doses to about 46.1 µM), inactives show top-dose activity change, positive = activation, hits mostly activators; 210,000 tested, 2.8% active; AID 1458; also: % of control where 0% means no effect; nearly all actives have a fitted effect of over 55% in size
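HEK293 cells carry an SMN2 […]–luciferase reporter in which exon 7 inclusion puts luciferase in frame. Cells were plated 10-12 h before compound addition, then incubated 30-36 h at 37C. ONE-Glo luminescence was read; sodium butyrate at 4.5 mM final served as control.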
NPC1 prom act: activates the NPC1 promoter. Huh7 NPC1 promoter luciferase reporter, 24 h. Potency, µM (titrated, usually from 9.22 µM), for inactives: at the highest dose activation, usual class: activators. 320,000 tested, 2.4% active. AID 485313; also: % of control where 0% means no effect; nearly all actives have a fitted effect of over 60% in size
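Stably transfected Huh7 (NPC1 promoter→luciferase), 1500 cells/well in Opti-MEM + 10% FBS, 2 h settle, then compound 24 h at 37 °C. Luminescence after 10 min with Amplite reagent.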
Rab9 promoter act: activators of Rab9 promoter. Huh7 Rab9 promoter-luciferase reporter, luminescence, 24 h. Potency, µM (titrated, usually from 9.22 µM), inactives show at the highest dose activation, negative = inhibition, hits mostly activators. 320,000 tested, 2.8% active. AID 485297; also: % of control where 0% means no effect; nearly all actives have a fitted effect of over 60% in size
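Huh7 cells stably carrying Rab9 promoter–luciferase reporter, plated 1500 cells/well, compound added after 2 h and incubated 24 h at 37 °C; luciferase luminescence then read after 10 min with detection reagent.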
Luc counter: blocks Kinase-Glo luciferase, a counter-screen artifact; Kinase-Glo luciferase, ATP luminescence, 8 min; Potency, µM (doses to about 38.3 µM), for inactives: at the highest dose activity change, negative = inhibition, hits mostly inhibitors; 200,000 tested, 0.28% active; AID 1379; also: % is scaled to controls: 0 for no effect and ±100 for the full control effect; nearly all actives have a fitted effect of over 60% in size
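Recombinant Kinase-Glo luciferase, 10 uM ATP (linear range), luciferin; imidazole pH 7.2 / KCl / MgCl2 / Tween / BSA buffer; 8 min RT; luminescence.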
FLuc modulator: firefly luciferase modulation, counter-screen for miR-21 project. Potency, µM (doses to about 57.5 µM), for the others: at the top dose activity change, negative = inhibition, hits mostly inhibitors. 360,000 tested, 6.9% active. purified FLuc, Km substrates, luminescence inhibition. P08659;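 also: plate controls were vehicle for no effect and reference inhibitor for full effect; nearly all actives have a fitted effect of over 55% in size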
Target sequence (P08659 whole entry, looked up): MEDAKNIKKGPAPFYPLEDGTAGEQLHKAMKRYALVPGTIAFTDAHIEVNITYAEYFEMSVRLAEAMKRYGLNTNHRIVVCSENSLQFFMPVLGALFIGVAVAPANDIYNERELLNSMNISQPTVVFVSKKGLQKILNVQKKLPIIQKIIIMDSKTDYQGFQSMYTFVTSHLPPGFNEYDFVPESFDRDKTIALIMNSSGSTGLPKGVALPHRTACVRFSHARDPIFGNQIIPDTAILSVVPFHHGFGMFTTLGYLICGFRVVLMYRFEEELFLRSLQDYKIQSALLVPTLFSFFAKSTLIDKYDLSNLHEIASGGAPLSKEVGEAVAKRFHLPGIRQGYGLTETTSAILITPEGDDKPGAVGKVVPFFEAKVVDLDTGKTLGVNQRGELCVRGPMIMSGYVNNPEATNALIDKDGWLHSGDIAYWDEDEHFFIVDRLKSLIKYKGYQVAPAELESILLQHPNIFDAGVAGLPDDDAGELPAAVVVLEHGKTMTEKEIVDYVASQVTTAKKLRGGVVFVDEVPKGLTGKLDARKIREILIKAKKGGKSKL
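Purified P. pyralis luciferase (10nM final) with 10uM D-luciferin and 10uM ATP (Km levels) in 50mM Tris acetate pH 7.5, 10mM Mg acetate, 0.01% Tween-20, 0.05% BSA; qHTS 6-point titration, ~60 µM downward; luminescence read.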
* = called active by the depositor; u = inconclusive; x = no result shown; [ ] = remark or other dose. A selection: hits, their analogues and other compounds. The true share with any hit is near 7.5%. Calls follow the shape of the dose curve; as a rule, active = well fitted curve in the direction sought with a large enough effect; inconclusive = small, poorly fitted or top-dose-only effect, or another doubt; inactive = no such curve, though single readings can be large; an effect the other way counts as inactive or inconclusive. Potency is read from the fitted curve at half-maximal effect.

SMILES | ELG1 genotoxic | SMN2 splice enh | NPC1 prom act | Rab9 promoter act | Luc counter | FLuc modulator
O=C(O)c1cccc(S(=O)(=O)Nc2cccc3ccccc23)c1 | 4% | x | 17% | 23% | x | 24µM*
Cc1cccc(NC(=O)Nc2cccc(F)c2)n1 | u | 11% | u | u | -2% | 13µM*
O=C1/C(=C/c2cccnc2)Sc2ccccc21 | 5% | -2% | -2% | -4% | -13% | 9.5µM*
O=C(/C=C/c1ccccc1)N1CCOCC1 | 6% | x | -1% | u | x | u
Cc1ccnc(NC(=O)CC(NC(=O)c2ccccc2Cl)c2ccccc2)c1 (centres undefined) | 21µM* | x | 0% | -2% | x | 11µM*
Cc1cc(NC(=O)c2ccc(S(=O)(=O)N(C)C)cc2)no1 | 9% | 22% | -1% | -1% | 0% | -16%
Cc1ccc(-n2ncc3c(Nc4cccc(C)c4C)ncnc32)cc1 | x | x | x | x | x | 8.5µM*
COc1ccc2c(c1OC)C(=O)N1C2SC[C@H]1C(=O)NC1CC1 (some centres undefined) | 0% | x | -1% | -3% | x | 1%
CN(CC1CCOCC1)C(=O)CC1C(=O)NCCN1Cc1ccc(F)c(F)c1 (centres undefined) | 3% | x | -2% | 14% | x | 2%
Cc1cc(N2CCOCC2)ccc1/C=C1\NC(=O)N(CC(=O)Nc2ccc(F)cc2)C1=O | 13% | 18% | u | u | 3% | u
O=C(N/N=C/c1c[nH]c2ccccc12)c1ccc([N+](=O)[O-])cc1Cl | -1% | x | -7% | 0% | x | u
CCN(Cc1ccccc1)Cc1c(O)ccc2c(=O)c(-c3ccccc3OC)c(C(F)(F)F)oc12 | x | -7% | x | x | x | -6%
COC(=O)c1ccc(NC(=O)COc2cccc(-n3cnnn3)c2)cc1 | 2% | x | 0% | -2% | x | -2%
CCC(CO)Nc1ncnc2c1cnn2-c1ccc(C)cc1 (centres undefined) | x | x | x | x | x | 3.4µM*
CC(C)(C)NC(=O)Nc1ccc(F)c(Cl)c1 | -6% | x | -3% | -1% | x | u
Cc1ccc(C)c(NC(=O)C(Sc2cccc[n+]2[O-])c2ccccc2)c1 (centres undefined) | 0% | 4% | -3% | 4% | -5% | -4%
Clc1ccc(-c2csc(N/N=C/c3ccco3)n2)cc1 | 3% | x | u | u | x | 13µM*
CC(C(N)=O)N1C(=O)NC2(CCCc3ccccc32)C1=O (centres undefined) | 2% | x | -1% | 0% | x | -2%
O=C(Cc1c(F)cccc1Cl)NNC(=O)c1cccs1 | 3% | x | x | x | x | x
Oc1ccc(Cn2c(-c3ccc(O)cc3)nc3ccccc32)cc1 | x | -6%[9.22 µM] | x | x | -7%[7.66 µM] | x
COc1ccc(/C=C/c2ccc3ccccc3[n+]2C)cc1OC | u | x | -4% | -11% | x | 17µM*
O=C(c1cc2cc(Br)ccc2o1)N1CCCCC1 | u | 11µM* | 2.5µM* | 4µM* | -6% | 11µM*
CCOc1ccccc1NC(=O)Cn1nnc(C(=O)NCc2ccc3c(c2)OCO3)c1N | 4% | x | -30% | -25% | x | 8%
Cc1ccnc(NC(=O)/C=C/c2ccccc2Cl)c1 | u | 1.3µM* | 0.71µM* | 1.1µM* | -27% | 0.6µM*
CC(C)N(C(=O)N1CCN(c2ccnc3cc(Cl)ccc23)CC1)C(C)C | -17% | x | -5% | -5% | x | -1%
SMILES | ELG1 genotoxic | SMN2 splice enh | NPC1 prom act | Rab9 promoter act | Luc counter | FLuc modulator
COc1ccccc1NC1=Nc2cccc3cccc1c23 | -1% | x | 2% | -1% | x | 19µM*
Cc1c(C(=O)O)[nH]c2c1C(=O)CC(c1ccc(C(C)(C)C)cc1)C2 (centres undefined) | u | x | u | u | x | 9.5µM*
CCOC(=O)c1c(C)n(OCc2ccccc2)c2ccc3c(no[n+]3[O-])c12 | 4% | 0% | -2% | -5% | -1% | 1%
Cc1cc(C)c2cc(C(=O)Nc3ccccc3)[nH]c2c1 | u | x | 4.5µM* | 3.2µM* | x | u
O=C(COc1ccccc1)Nc1ccc2c(c1)nc1n2CCSC1 | u | 10% | u | 4µM* | -5% | 21µM*
CCOC(=O)c1cnc2c(N=Nc3ccccc3)c(N)nn2c1N | u | 16µM* | 1.1µM* | 1.1µM* | -14% | 0.95µM*
Cc1ccsc1C(=O)NNC(=S)NCC(C)C | 0% | 25% | -3% | -5% | 17% | -2%
COc1ccccc1NC(=S)NNC(=O)c1ccc(Cl)cc1Cl | 4% | 16µM* | 12% | 28% | 1% | 11µM*
C[C@@H]1Nc2ccc(Cl)cc2S(=O)(=O)N1 | x | x | x | x | -1% | x
O=C1C(C2=C(O)c3ccccc3C2=O)=Nc2ccccc21 | -3% | -11% | -19% | -28% | 11µM* | 1.9µM*
Cn1c(=O)c2[nH]c(/N=N\N3CCN(CCO)CC3)nc2n(C)c1=O | x | -5%[9.22 µM] | x | x | -8%[7.66 µM] | x
O=c1oc2c(CN3CCOCC3)c(O)ccc2c2c1CCCC2 | -14% | -15% | 23% | -2% | -5% | 0%
O=C(c1cc(-c2ccc(Br)cc2)nc2ccccc12)N1CCC1 | -9% | x | -1% | -7% | x | 17µM*
Cc1nc(-c2ccccn2)sc1C(=O)Nc1ccc(F)cc1F | u | 8% | 10% | 4µM* | -3% | -16%
O=C(Nc1ccc2c(c1)OCCO2)c1ccc(Br)s1 | 1.5µM* | 1.1µM* | 3.5µM* | 1.6µM* | -7% | 0.67µM*
CCn1nc2cc(C(=O)NCCc3cccs3)ccc2c1OC | u | u | 2.5µM* | 1.1µM* | -17% | 6.7µM*
CCOC(=O)c1cnc2c(-c3ccccc3)c(C)nn2c1N | u | -19% | 22% | 21% | 3% | u
O=C(Nc1ccc(F)c(F)c1)NC1CCCCC1 | 9% | 4.5µM* | u | u | 0% | 15µM*
COc1ccccc1NC(=O)CCSc1nc(C)cs1 | 5% | x | 1% | -1% | x | -1%
COc1ccc(NC(=O)c2cccn(CC=C(C)C)c2=O)cc1 | 6% | 2% | u | 1.6µM* | 2% | 17µM*
COCCNC(=S)Nc1ccc(N2CCCCC2)cc1 | 6% | u | 7% | 7% | -1% | u
O=C(O)c1ccc(NC2=Nc3cccc4cccc2c34)cc1 | 11% | x | 1.6µM* | 1.6µM* | x | u
COc1cccc(/C=C2/C(=O)NN(c3ccc(F)cc3)C2=O)c1 | 6% | x | 0% | 4% | x | 21µM*
COc1cc(C2Nc3cc(Cl)c(S(N)(=O)=O)cc3S(=O)(=O)N2)cc(OC)c1OC (centres undefined) | 2% | -12% | -1% | -5% | 0% | 2%
